In PubChem BioAssay:
Values joined by “and” are separate entries in the source; they are usually repeats but may differ in a detail not shown here. Identical values can stand only once. Active and inactive are the calls of the source.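 How the source made its calls: active means compounds whose cell count with miR-34 switched on is under 0.7 times the count with it off; inactive means the rest.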

Assay: sensitizers of A549 cells to miR-34 induction, primary screen, imaging, A549 dox-inducible miR-34, nuclei and caspase counts (AID 1347080); further: test concentration not given here
Details: A549 miR-34 inducible, Hoechst nuclei count, 48 h
[1] = stronger effect = lower value, cell number ratio, induced over uninduced
[2] = measured here: relative caspase fold change +Dox/-Dox
[3] = measured here: total cells with miR-34 induction, stronger effect = lower value
[4] = measured here: total cells without miR-34 induction

Row | Compound | fold change [1] | fold change [2] | cell count [3] | cell count [4]
1 | O=C(O)CCC/C=C/C[C@@H]1[C@@H](/C=C/[C@@H](O)COc2cccc(C(F)(F)F)c2)[C@H](O)C[C@@H]1O | 0.985 (inactive) | 1.11 | 6470 | 6570
2 | CC(C)OC(=O)CCC/C=C\C[C@@H]1[C@@H](/C=C/[C@H](O)CCc2ccccc2)[C@H](O)C[C@@H]1O | 0.945 (inactive) | 1.74 | 6060 | 6410
3 | CCCCCC(=O)/C=C/[C@@H]1[C@@H](CCCCCCC(=O)O)[C@@H](O)C[C@H]1O | 1.03 (inactive) | 1.29 | 5670 | 5520
4 | C/C=C/C(=O)O[C@H](COCCCCCCCCCCCCCCCC)COP(=O)([O-])OCC[N+](C)(C)C | 0.851 (inactive) | 1.03 | 4860 | 5710
5 | CCCCC[C@@H](O)/C=C/[C@@H]1[C@H](C/C=C\CCCC(=O)O)[C@@H](O)C[C@H]1O | 0.832 (inactive) | 1.39 | 5000 | 6010
6 | CCNC(=O)CCC/C=C\C[C@@H]1[C@@H](CC[C@@H](O)CCc2ccccc2)[C@H](O)C[C@@H]1O | 0.901 (inactive) | 1.65 | 5780 | 6420
7 | COc1ccc(/C=C/C(=O)Nc2c(O)cccc2C(=O)O)cc1OC | 0.585 (active) | 0.687 | 3430 | 5870
8 | O=C(O)/C=C/CCCCCCCCC(=O)O | 0.99 (inactive) | 1.16 | 5830 | 5890
9 | CCCCC[C@H](O)/C=C/[C@@H]1[C@@H](C/C=C/CCCC(=O)O)[C@@H](O)C[C@H]1O | 0.9 (inactive) and 0.944 (inactive) | 1.55 and 0.855 | 5350 and 5640 | 5940 and 5970
10 | CCCCC[C@H](O)/C=C/[C@@H]1[C@H](CCCCCCC(=O)O)[C@@H](O)C[C@H]1O | 0.957 (inactive) | 1.43 | 6250 | 6530
11 | O=C(O)CCC/C=C\C[C@@H]1[C@@H](/C=C/C(=O)CCc2ccccc2)[C@H](O)C[C@@H]1O | 0.902 (inactive) | 1.59 | 5390 | 5980
12 | COC1=C2C[C@@H](C)C[C@H](OC)[C@H](O)[C@@H](C)/C=C(\C)[C@H](OC(N)=O)[C@@H](OC)/C=C\C=C(/C)C(=O)NC(=CC1=O)C2=O | 0.898 (inactive) | 1.11 | 1320 | 1470
13 | CC(C)c1cc2c(c(O)c1O)C13CCCC(C)(C)C1CC2OC3=O (stereo not given) | 0.942 (inactive) | 1.02 | 5390 | 5730
14 | CCCCC/C=C\C/C=C\C/C=C\C/C=C\CCCC(=O)OCC | 0.807 (inactive) | 0.655 | 5170 | 6410
15 | CCCCC[C@@](C)(O)/C=C/[C@H]1[C@H](O)CC(=O)[C@@H]1C/C=C\CCCC(=O)O | 1.04 (inactive) | 1.07 | 5770 | 5570
16 | CCCCC[C@H](O)/C=C/[C@H]1CC[C@H](O)[C@@H]1C/C=C\CCCC(=O)O | 0.956 (inactive) | 1.76 | 6120 | 6400
17 | CCCCCCCCCCCCCCCCCCCCCC(=O)NCCO | 1.03 (inactive) | 0.641 | 6180 | 5980
18 | CC/C=C/C[C@H](O)/C=C/[C@H]1[C@H](O)CC(=O)[C@@H]1C/C=C\CCCC(=O)O | 0.915 (inactive) | 1.46 | 5700 | 6230
19 | CC(C)CCOc1ccc(N)cc1 | 0.779 (inactive) | 2.13 | 3780 | 4850
20 | O=C(OCc1ccccc1)[C@H](O)c1ccccc1 | 1.04 (inactive) | 0.545 | 5580 | 5350

Row | Compound | fold change [1] | fold change [2] | cell count [3] | cell count [4]
21 | N[C@@H](Cc1ccc(O)c([N+](=O)[O-])c1)C(=O)O | 0.943 (inactive) | 1.05 | 5730 | 6080
22 | [O-]/[N+](=N/O[C@@H]1O[C@H](CO)[C@H](O)[C@H](O)[C@H]1O)N1CCCC1 | 0.904 (inactive) | 0.427 | 6560 | 7260
23 | CCCCCCCCC#CCCCCCCCC(=O)c1nc2ncccc2o1 | 1.03 (inactive) | 1.11 | 6180 | 5990
24 | O=C1C[C@@H]2[C@@H](/C=C/[C@@H](O)COc3cccc(C(F)(F)F)c3)[C@H](O)C[C@@H]2O1 | 0.96 (inactive) | 1.35 | 5650 | 5880
25 | COC(=O)[C@H](Cc1ccccc1)NC(=O)/C=C/c1ccc(O)cc1 | 1 (inactive) | 0.674 | 6500 | 6490
26 | COc1ccc(/C=C/C(=O)CC(=O)/C=C/c2cccc(O)c2OC)cc1O | 0.925 (inactive) | 1.39 | 3510 | 3790
27 | C[C@H](CCCO)[C@H]1CC[C@H]2[C@@H]3[C@H](O)C[C@H]4C[C@H](O)CC[C@]4(C)[C@H]3C[C@H](O)[C@]12C | 0.949 (inactive) | 1.07 | 5800 | 6110
28 | CCCCCCC[C@H](O)/C=C/[C@@H]1[C@@H](C/C=C\CCCC(=O)O)[C@@H](O)C[C@H]1O | 0.945 (inactive) | 1.5 | 6150 | 6520
29 | CCCC[C@H](C)C[C@H](O)/C=C/[C@H]1[C@H](O)CC(=O)[C@@H]1CCCCC(CC(=O)O)OC (stereo not given in full) | 0.949 (inactive) | 0.824 | 5200 | 5480
30 | CCCCC[C@H](O)/C=C/[C@@H]1[C@@H](C/C=C\CCCC(=O)N(C)C)[C@@H](O)C[C@H]1O | 0.94 (inactive) | 1.13 | 5150 | 5480
31 | OC[C@H]1O[C@H](O[C@H]2[C@H](O)[C@@H](O)[C@H](O)O[C@@H]2CO)[C@H](O)[C@@H](O)[C@@H]1O | 0.99 (inactive) | 0.551 | 8780 | 8870
32 | CCCCC/C=C/C=C1/C=CC(=O)[C@@H]1CCCCCCC(=O)O | 1.71 (inactive) | 0.938 | 5570 | 3250
33 | CCCCCCCC/C=C\CCCCCC(=O)O | 0.938 (inactive) | 0.407 | 5490 | 5860
34 | C[Se]CC[C@H](N)C(=O)O | 0.969 (inactive) | 0.907 | 8780 | 9060
35 | CCCCCCCCCCCCCCCNC(=O)C1CCCCC1 | 1.13 (inactive) | 0.274 | 6830 | 6070
36 | CCCCCCCCCCCCCCCCOC[C@H](COP(=O)([O-])OCC[N+](C)(C)C)OCC | 0.91 (inactive) | 1.05 | 5080 | 5580
37 | CCCCC[C@](C)(O)/C=C/[C@@H]1[C@@H](C/C=C\CCCC(=O)OC)[C@@H](O)C[C@H]1O | 0.977 (inactive) | 1.61 | 6340 | 6490
38 | N=C(N)SCCC[C@H](N)C(=O)O | 0.98 (inactive) | 0.775 | 5850 | 5970
39 | CCOc1c2c(c(OCC)c3ccccc13)C(=O)N(c1ccc(CC(=O)NS(=O)(=O)c3ccccc3)cc1)C2 | 0.911 (inactive) | 1.11 | 5560 | 6100
40 | Cc1nc(-c2ccc(C(F)(F)F)cc2)sc1C(=O)NCc1ccc(OC(C)(C)C(=O)O)cc1 | 0.946 (inactive) | 0.5 | 5220 | 5520

Row | Compound | fold change [1] | fold change [2] | cell count [3] | cell count [4]
41 | CCCCc1ccc(N=CNO)c(C)c1 | 1.01 (inactive) | 0.762 | 6020 | 5950
42 | CCCCC[C@H](O)/C=C/[C@H]1C2CC(CO2)[C@@H]1CCCCCCC(=O)O (stereo not given in full) | 0.941 (inactive) | 0.43 | 5850 | 6210
43 | CCCCCCC(=O)SC[C@H](COP(=O)([O-])OCC[N+](C)(C)C)SC(=O)CCCCCC | 0.918 (inactive) | 0.72 | 5570 | 6070
44 | CCCCC/C=C\C/C=C\CCCCCCCC(=O)OC[C@H](O)CO | 0.698 (active) | 0.477 | 4490 | 6430
45 | NCc1cccc2ccncc12 | 0.913 (inactive) | 0.524 | 5270 | 5780
46 | COc1ccc2cc(C(C#N)OC(=O)CC3OC3c3ccccc3)ccc2c1 (stereo not given) | 0.909 (inactive) | 0.7 | 5490 | 6040
47 | CCCCCCCCCCCCCCCCC/C=C/C(=O)O | 0.976 (inactive) | 0.547 | 5370 | 5500
48 | CCCCC[C@H](O)/C=C/[C@@H]1[C@@H](C/C=C\CCCCOC)[C@@H](O)C[C@H]1O | 0.815 (inactive) | 1.35 | 5300 | 6500
49 | N#Cc1cc2c(OCC(O)CN3CCN(C(c4ccccc4)c4ccccc4)CC3)cccc2[nH]1 (stereo not given) | 0.956 (inactive) | 1.38 | 1480 | 1550
50 | CCCCCCCCCCCCCC(=O)OCC | 1.01 (inactive) | 1.49 | 5310 | 5240
51 | CCCCCCCCCC(=O)N[C@@H](Cc1c[nH]c2ccccc12)C(=O)N[C@@H](CC(N)=O)C(=O)N[C@@H](CC(=O)O)C(=O)N[C@@H]1C(=O)NCC(=O)N[C@@H](CCCN)C(=O)N[C@@H](CC(=O)O)C(=O)N[C@H](C)C(=O)N[C@@H](CC(=O)O)C(=O)NCC(=O)N[C@H](CO)C(=O)NC([C@@H](C)CC(=O)O)C(=O)N[C@@H](CC(=O)c2ccccc2N)C(=O)OC1C (stereo not given in full) | 0.953 (inactive) | 0.725 | 8550 | 8980
52 | OCC(O)[C@@H](O)CO (stereo not given in full) | 0.92 (inactive) | 0.896 | 8910 | 9680
53 | CCCCC[C@](C)(O)/C=C/[C@@H]1[C@@H](C/C=C\CCCC(=O)O)[C@@H](O)C[C@H]1O | 0.971 (inactive) | 1.48 | 5410 | 5570
54 | Nc1nc2c([nH]c(=O)n2[C@H]2C[C@H](O)[C@@H](CO)O2)c(=O)[nH]1 | 0.857 (inactive) | 1.18 | 4960 | 5800
55 | O=C(O)CCC/C=C\C[C@H]1[C@@H](O)CC(=O)[C@@H]1/C=C/[C@@H](O)CCc1ccccc1 | 0.982 (inactive) | 1.03 | 5860 | 5960
56 | O=C1OC2(c3ccc(O)cc3Oc3cc(Oc4ccc(O)cc4)ccc32)c2ccccc21 (stereo not given) | 0.956 (inactive) | 1.49 | 6230 | 6520
57 | O=C(/C=C/c1cccc(C(=O)NO)c1)NO | 0.962 (inactive) | 1.09 | 4750 | 4940
58 | CCCCC/C=C\C/C=C\C/C=C\C/C=C\CCCC(=O)C(F)(F)F | 0.997 (inactive) | 0.841 | 5370 | 5390
59 | NCCCNCCCCN(CCCN)[N+]([O-])=NO | 1.02 (inactive) | 1.33 | 5980 | 5880
60 | CCCCCCCCCCCCC(=O)N[C@H]1CCOC1=O | 0.915 (inactive) | 1.35 | 5190 | 5670
